For orientation: AC50 means the concentration at which the activity in the assay is half-maximal.

The record followed here is PubChem BioAssay (EPA / NIEHS).

Active and inactive are the calls of the source. How the source made its calls: active means hit-call score of the fitted dose curve at least 0.9, where 1 is the maximum; inactive means score below 0.9.

This test in a line: CCTE_Shafer_MEA_dev_correlation_coefficient_mean: CCTE's Neural Network Formation Assay for Mean Correlation Coefficient, Shafer Lab (AID 2284093).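 On AC50: well mean pairwise spike train correlation integrated as AUC over recording days 5 to 12.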 On the procedure:
CCTE_Shafer_MEA_dev assay is conducted using Axion Biosystems 48 well microelectrode array (MEA) plates and Maestro recording system. Each well of the MEA plate contains a grid of 16 microelectrodes embedded in the culture surface. Electrically active cells, such as neurons, can be cultured over the electrodes, and electrical activity in these cells can be recorded extracellularly. The spontaneous firing of neurons is captured from each electrode on a microsecond timescale providing both temporally and spatially precise data. […] The CCTE_Shafer_MEA_dev assay uses primary cultures of rat cortical neurons. Recordings are made on days post-plating 5, 7, 9 and 12. As these cultures mature over time, neural networks develop functional activity and form cohesive networks in which electrical activity can be highly coordinated. CCTE_Shafer_MEA_dev_correlation_coefficient_mean is 1 of 19 assay components of the CCTE_Shafer_MEA_dev assay. It measures the correlation coefficent of spikes (action potential firings) between every pair of electrodes in a well during a recording in a microelectrode array (MEA) using Axion Biosystems Maestro 768 channel amplifier with the AxIS adaptive spike detector. The pairwise correlations are averaged across active electrodes to report a well-mean value. To collapse across multiple recordings made on days post-plating 5, 7, 9 and 12, the trapezoidal area-under-the-curve of the component is calculated.Data from the assay component CCTE_Shafer_MEA_dev_correlation_coefficient_mean was analyzed into 1 assay endpoint. This assay endpoint, CCTE_Shafer_MEA_dev_correlation_coefficient_mean, was analyzed in the negative analysis fitting direction relative to DMSO as the negative control and baseline of activity. Using a type of functional reporter, gain or loss-of-signal activity can be used to understand electrical activity.
On the day prior to culture, each well was coated thoroughly with 150 uL of 0.05% polyethyleneimine (PEI, Sigma Cat P3143) in 50 mM HEPES (Sigma Cat H7523) at a pH of 8. The plate was incubated at 37C for one hour. PEI was rinsed out with 500 uL of sterile water three times. Plates were stored at 4C until the day of culture. This culture was plated at a seeding density of 1.5 x 10^5 cells/well on a 48-well MEA plate, prepared as described above. Cells were administered via a 25 uL media/laminin ([…]; Sigma Cat L2020-1MG) drop directly onto the microelectrode array, as adding the cells with the laminin results in better attachment than pre-coating with laminin. After 2 hours, an additional 475 uL of cortical media was added and the cells returned to the incubator. Exposure starts at day 0 of plating and is continued over twelve days of network development until the experiment is terminated. Cells are fed with fresh medium on DIV 5 and 9, following the recordings on those days. The entire volume of media in the well is exchanged and any vehicle or compound treatment is renewed. Complete details are found in OP-NHEERL/ISTD/SBB/TJS/2015-03-r0 (available on request, email shafer.tim@epa.gov). Measurement of the electrical activity is non-invasive, and recordings can be made from the same plate over multiple different days of the culture. In cortical neurons, this allows for the measurement of extracellular action potentials over the period during which networks form in the MEA plate.
For `NC(=O)NO`, the result was inactive.

Consider `CCC(C)(C)C(=O)O[C@H]1C[C@@H](C)C=C2C=C[C@H](C)[C@H](CC[C@@H]3C[C@@H](O)CC(=O)O3)[C@H]21`, for which the AC50 was 1510 nM (active).

With `CC[C@H]1OC(=O)[C@H](C)[C@@H](O[C@H]2C[C@@](C)(OC)[C@@H](O)[C@H](C)O2)[C@H](C)[C@@H](O[C@@H]2O[C@H](C)C[C@H](N(C)C)[C@H]2O)[C@](C)(O)C[C@@H](C)C(=O)[C@H](C)[C@@H](O)[C@]1(C)O`, the call was inactive.

Turning to `Cn1c(=O)c2c(ncn2C)n(C)c1=O`, the outcome was inactive.

For the molecule `Nc1nc2ncc(CNc3ccc(C(=O)N[C@@H](CCC(=O)O)C(=O)O)cc3)nc2c(=O)[nH]1`, the result was inactive.

On to `CNCc1ccc(NC(=O)c2c[nH]c3c2C(=O)CCC3)cc1`, for which the outcome was inactive.

Turning to `O=P(OC(CCl)CCl)(OC(CCl)CCl)OC(CCl)CCl`, the outcome was inactive.

With `O=C1CCC(N2C(=O)c3ccccc3C2=O)C(=O)N1` (stereo not given), the molecule was classed as inactive.

Turning to `COc1ccc(-n2nc(C(F)F)cc2-c2ccc(S(C)=O)cc2)cc1` (stereo not given), the result was inactive.

As for `CC[C@H](C)C(=O)O[C@H]1C[C@@H](C)C=C2C=C[C@H](C)[C@H](CC[C@@H]3C[C@@H](O)CC(=O)O3)[C@H]21`, the AC50 was 16.9 nM (active).
